# Reference: PubChem BioAssay (Tox21)
# Values without a mark were called inactive. Inconclusive results are not listed. Entries that show only a call come without a potency. Calls of active or inactive are those of the source. The call rests on the fitted dose curve; in most records, active means well fitted curve in the direction sought with a large enough effect in the repeat runs; inconclusive means weak or mixed curves; inactive means no such curve, though single readings can be large; an effect the other way counts as inactive or inconclusive.
# Key:
# [1] = Human pregnane X receptor (PXR) small molecule agonists, qHTS cell viability counter screen (AID 1346977); further: nearly all actives have a fitted effect of over 50% in size; further: potency means the concentration at half of the fitted maximal effect
# Summary of the method: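 PXR-Luc HepG2 cells in medium with 5% charcoal-stripped FBS were pre-incubated 5hr, then exposed to compounds for 24hr at 37C. Viability was read in the same wells by CellTiter-Fluor fluorescence, reagent added after 23hr with a 1hr incubation.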
# [2] = Caspase-3/7 induction in HepG2 cells by small molecules, qHTS assay (AID 1346978); further: nearly all actives have a fitted effect of over 15% in size
# Summary of the method: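 Wild-type HepG2 cells (2,000/well) were settled 5 h at 37 C, 5% CO2, then exposed to compounds in DMSO for 17 h. Caspase-3/7 activity was read by luminescence 30 min after adding Caspase-Glo 3/7 reagent at room temperature.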
# [3] = Caspase-3/7 induction in HepG2 cells by small molecules, qHTS cell viability counter screen (AID 1346981); further: nearly all actives have a fitted effect of over 30% in size; further: potency means the concentration at half of the fitted maximal effect
# Summary of the method: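 Steps: seed 2,000 HepG2 cells per well; incubate 5 hr at 37 C; pin-add compounds in DMSO; incubate 16 hr; add CellTiter-Fluor; after 1 hr at 37 C and 5% CO2, read fluorescence.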
# [4] = target: Nuclear receptor subfamily 1 group I member 2 (Homo sapiens) (UniProt O75469); experiment: Human pregnane X receptor (PXR) small molecule agonists, qHTS assay (AID 1346982); further: nearly all actives have a fitted effect of over 35% in size; further: potency means the concentration at half of the fitted maximal effect
# Summary of the method: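 Agonist mode qHTS: PXR-Luc HepG2 cells plated 5 hr before DMSO-dissolved compounds were pinned in, cultured 24 hr at 37 C, 5% CO2; ONE-Glo luminescence readout.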
# [5] = target: Nuclear receptor subfamily 1 group I member 2 (Rattus norvegicus) (UniProt Q9R1A7); experiment: Rat pregnane X receptor (rPXR) activation by small molecules, qHTS assay (AID 1346983); details: rPXR luciferase reporter cells, One-Glo luminescence, 24 h; max activation: hits give high values; further: nearly all actives have a fitted effect of over 20% in size; further: potency means the concentration at half of the fitted maximal effect
# Summary of the method: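 Cell-based rPXR luciferase reporter assay, 2,000 cells per well, rested 5hr at 37 C before compound addition in DMSO, then 24 hr at 37 C. One-Glo reagent was added and luminescence read after 30 min at room temperature.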
# [6] = target: Cytochrome P450 2D6 (Homo sapiens) (UniProt P10635); experiment: Cytochrome P450 Family 2 Subfamily D Member 6 (CYP2D6) small molecule antagonists: luciferase reporter qHTS assay (AID 1671196); further: nearly all actives have a fitted effect of over 50% in size; further: potency means the concentration at half of the fitted maximal effect
# Summary of the method: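 P450-Glo format: CYP2D6 converts a proluciferin substrate to luciferin in an NADPH-driven reaction lasting 1 h at room temperature. Light output, proportional to CYP2D6 activity, reflects interference by test chemicals.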
# [7] = target: Nuclear receptor subfamily 1 group I member 2 (Homo sapiens) (UniProt O75469); experiment: CYP3A4 induction through human pregnane X receptor (PXR) by small molecules, qHTS assay (AID 1346984); further: nearly all actives have a fitted effect of over 40% in size; further: potency means the concentration at half of the fitted maximal effect
# Summary of the method: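 Steps: seed DPX-2 cells, 5 hr at 37C; pin-transfer compounds; 24 hr at 37C; add Luciferin-IPA (3uM final), 3 hr at 37C; add One-Glo, 30 min RT; read luminescence.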
# [8] = target: Nuclear receptor subfamily 1 group I member 2 (Homo sapiens) (UniProt O75469); experiment: Human pregnane X receptor (PXR) activation by small molecules, qHTS assay (AID 1346985); further: nearly all actives have a fitted effect of over 40% in size; further: potency means the concentration at half of the fitted maximal effect
# Summary of the method: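 DPX-2 cells (HepG2 co-transfected with a PXR response element and a CYP3A4-promoter luciferase construct) were seeded at 2,000 per well, rested 5 hr at 37C, then exposed to DMSO-dissolved compounds for 24 hr. Activation was read as luciferase luminescence.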
# [9] = Caspase-3/7 induction in CHO-K1 cells by small molecules, qHTS assay (AID 1346980); further: nearly all actives have a fitted effect of over 15% in size
# Summary of the method: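 Wild-type cells were seeded at 1,500 per well and settled 5 hr at 37 C, 5% CO2, then exposed to DMSO-dissolved compounds for 17 hr. Caspase-Glo 3/7 reagent was added, and luminescence was read after 30min at room temperature.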
# [10] = Caspase-3/7 induction in CHO-K1 cells by small molecules, qHTS cell viability counter screen (AID 1346979); further: nearly all actives have a fitted effect of over 35% in size; further: potency means the concentration at half of the fitted maximal effect
# Summary of the method: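 Wild-type CHO-K1 cells were seeded at 1,500 per well, rested 5hr at 37 C, then exposed to compounds in DMSO. After 16hr, CellTiter-Fluor reagent was added and fluorescence read 1hr later as the viability measure.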
# Chain of Nuclear receptor subfamily 1 group I member 2 (Homo sapiens) (O75469 whole entry, looked up): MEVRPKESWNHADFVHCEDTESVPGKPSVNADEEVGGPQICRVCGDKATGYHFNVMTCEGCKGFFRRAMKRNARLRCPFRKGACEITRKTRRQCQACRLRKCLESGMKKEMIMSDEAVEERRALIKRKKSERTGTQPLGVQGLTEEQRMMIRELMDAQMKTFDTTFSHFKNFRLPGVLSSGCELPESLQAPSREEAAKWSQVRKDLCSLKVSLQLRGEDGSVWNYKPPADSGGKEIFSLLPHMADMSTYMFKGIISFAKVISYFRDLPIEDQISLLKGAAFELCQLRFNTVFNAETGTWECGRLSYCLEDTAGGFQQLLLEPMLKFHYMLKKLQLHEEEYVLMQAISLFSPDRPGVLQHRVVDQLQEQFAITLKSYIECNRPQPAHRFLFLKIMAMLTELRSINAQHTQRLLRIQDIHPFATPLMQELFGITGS
# Chain of Cytochrome P450 2D6 (Homo sapiens) (P10635 whole entry, looked up): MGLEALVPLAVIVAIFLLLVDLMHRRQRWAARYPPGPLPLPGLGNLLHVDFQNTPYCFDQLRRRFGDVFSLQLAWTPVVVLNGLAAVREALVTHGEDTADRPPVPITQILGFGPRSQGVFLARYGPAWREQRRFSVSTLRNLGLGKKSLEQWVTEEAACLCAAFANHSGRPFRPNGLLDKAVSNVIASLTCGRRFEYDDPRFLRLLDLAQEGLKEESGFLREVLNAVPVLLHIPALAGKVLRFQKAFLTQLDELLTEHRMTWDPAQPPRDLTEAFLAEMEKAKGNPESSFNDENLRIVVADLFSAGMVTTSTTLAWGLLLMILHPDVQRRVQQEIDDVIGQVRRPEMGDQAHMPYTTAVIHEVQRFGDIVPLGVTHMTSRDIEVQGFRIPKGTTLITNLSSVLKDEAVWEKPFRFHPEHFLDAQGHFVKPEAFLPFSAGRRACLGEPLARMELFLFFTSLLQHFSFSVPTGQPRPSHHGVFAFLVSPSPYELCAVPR
# Chain of Nuclear receptor subfamily 1 group I member 2 (Rattus norvegicus) (Q9R1A7 whole entry, looked up): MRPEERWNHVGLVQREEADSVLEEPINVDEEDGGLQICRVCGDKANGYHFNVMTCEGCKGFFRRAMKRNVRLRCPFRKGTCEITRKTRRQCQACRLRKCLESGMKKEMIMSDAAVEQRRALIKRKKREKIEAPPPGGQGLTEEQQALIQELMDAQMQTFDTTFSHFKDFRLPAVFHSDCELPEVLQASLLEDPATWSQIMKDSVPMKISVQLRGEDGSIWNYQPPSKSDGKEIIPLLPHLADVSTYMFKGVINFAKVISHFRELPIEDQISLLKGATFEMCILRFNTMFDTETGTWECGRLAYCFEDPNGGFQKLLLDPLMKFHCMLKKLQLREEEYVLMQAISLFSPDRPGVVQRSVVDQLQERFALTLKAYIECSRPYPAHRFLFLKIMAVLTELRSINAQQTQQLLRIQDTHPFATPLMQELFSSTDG
structure (smiles),measurement,setting,value
Cc1ccc(C(=O)Oc2ccc(C(O)CNC(C)(C)C)cc2OC(=O)c2ccc(C)cc2)cc1 (stereo unspecified),Potency,[1],inactive
same,Potency,[2],inactive
same,Potency,[3],inactive
CC/C=C\CCOC(=O)CC,Potency,[1],inactive
same,Potency,[2],inactive
same,Potency,[4],inactive
O=C(c1ccc(F)cc1)C1CCN(CCn2c(=S)[nH]c3ccccc3c2=O)CC1,Potency,[1],inactive
same,Potency,[2],inactive
same,Potency,[3],inactive
same,Potency,[4],10.6 µM (active)
same,max activation,[5],1.09%
same,Potency,[6],4.36 µM (active)
CCCCC1=NC2(CCCC2)C(=O)N1Cc1ccc(-c2ccccc2-c2nn[nH]n2)cc1,Potency,[1],inactive
same,Potency,[2],inactive
same,Potency,[4],inactive
same,max activation,[5],-1.35%
same,Potency,[7],inactive
same,Potency,[8],inactive
same,Potency,[6],inactive
Cc1cccc(Nc2ccccc2)c1,Potency,[1],inactive
same,Potency,[9],inactive
same,Potency,[3],inactive
Clc1ccc2c(c1)CCc1cccnc1C2=C1CCNCC1,Potency,[1],29.8 µM (active)
same,Potency,[9],inactive
same,Potency,[4],inactive
same,max activation,[5],-7.49%
same,Potency,[8],14.1 µM (active)
CC(C)=CCC/C(C)=C/CC/C(C)=C/CO,Potency,[1],inactive
same,Potency,[2],inactive
same,Potency,[3],inactive
same,Potency,[4],43.3 µM (active)
same,Potency,[6],39.9 µM (active)
C[C@H]1C[C@H]2[C@@H]3CCC4=CC(=O)C=C[C@]4(C)[C@@]3(Cl)[C@@H](O)C[C@]2(C)[C@@]1(O)C(=O)CO,Potency,[1],inactive
same,Potency,[2],inactive
same,Potency,[5],5.62 µM (active)
same,Potency,[7],15.8 µM (active)
same,Potency,[8],11.2 µM (active)
same,Potency,[6],30.9 µM (active)
O=C1c2ccccc2S(=O)(=O)N1CCCCN1CCN(c2ncccn2)CC1,Potency,[1],inactive
same,Potency,[2],inactive
same,Potency,[9],inactive
same,max activation,[5],0.873%
C[C@@H](c1ncncc1F)C(O)(Cn1cncn1)c1ccc(F)cc1F (stereo partly specified),Potency,[1],inactive
same,Potency,[2],inactive
same,Potency,[9],inactive
same,Potency,[6],inactive
CN(C)CCCN1c2ccccc2Sc2ccccc21,Potency,[1],23.7 µM (active)
same,Potency,[2],inactive
same,Potency,[3],inactive
same,max activation,[5],-2.41%
COc1ccc(C(=O)c2ccc(OC)cc2O)c(O)c1,Potency,[1],inactive
same,Potency,[2],inactive
same,Potency,[9],inactive
same,Potency,[4],27.5 µM (active)
COc1cc2nc(N3CCN(C(=O)C4COc5ccccc5O4)CC3)nc(N)c2cc1OC (stereo unspecified),Potency,[1],26.6 µM (active)
same,Potency,[2],inactive
same,Potency,[9],inactive
same,max activation,[5],-0.947%
same,Potency,[6],inactive
CCCCCCCCCCCCCCCCOS(=O)(=O)O,Potency,[1],inactive
same,Potency,[2],inactive
same,Potency,[9],inactive
same,Potency,[4],inactive
CCCCCCCCCCCCN1CCCCCC1=O,Potency,[2],inactive
same,Potency,[10],inactive
same,Potency,[9],inactive
same,Potency,[3],inactive
same,Potency,[4],21.7 µM (active)
CCOc1ccc(N)c([N+](=O)[O-])c1,Potency,[1],inactive
same,Potency,[2],inactive
same,Potency,[9],inactive
same,Potency,[4],inactive
COc1cc2c(cc1OC)C(C(C(=O)N(CCc1ccc(OC)c(OC)c1OC)CCc1ccc(OC)c(OC)c1OC)c1ccccc1)=NCC2 (stereo unspecified),Potency,[2],inactive
same,Potency,[10],26.6 µM (active)
same,Potency,[9],inactive
same,Potency,[3],26.6 µM (active)
same,Potency,[4],2.66 µM (active)
same,Potency,[5],2.51 µM (active)
same,Potency,[7],inactive
same,Potency,[8],7.94 µM (active)
same,Potency,[6],5.49 µM (active)
CNCCCN1c2ccccc2CCc2ccccc21,Potency,[1],23.7 µM (active)
same,Potency,[9],inactive
same,Potency,[4],inactive
same,max activation,[5],-1.95%
same,Potency,[7],inactive
same,Potency,[8],inactive
NCc1ccccc1Sc1ccccc1CO,Potency,[1],inactive
same,Potency,[2],inactive
same,Potency,[3],inactive
same,Potency,[4],inactive
same,max activation,[5],-1.62%
same,Potency,[7],inactive
same,Potency,[8],inactive
same,Potency,[6],7.76 µM (active)
CNCCCCOc1ccccc1Cc1ccccc1,Potency,[1],26.6 µM (active)
same,Potency,[3],inactive
same,Potency,[4],inactive
same,Potency,[8],inactive
same,Potency,[6],2.45 µM (active)
CC1CCC(=O)C1=O (stereo unspecified),Potency,[1],inactive
same,Potency,[2],inactive
same,Potency,[9],inactive
same,Potency,[4],inactive
C=CCOc1ccccc1OCC(O)CNC(C)C (stereo unspecified),Potency,[1],inactive
same,Potency,[2],inactive
same,Potency,[3],inactive
same,Potency,[4],inactive
same,max activation,[5],5.72%
same,Potency,[7],inactive
same,Potency,[8],inactive
same,Potency,[6],9.77 µM (active)
CN1CCC(=C2c3ccccc3Sc3ccccc32)CC1,Potency,[1],23.7 µM (active)
same,Potency,[2],inactive
same,Potency,[9],inactive
same,Potency,[4],inactive
same,max activation,[5],-5.4%
same,Potency,[7],10 µM (active)
same,Potency,[8],14.1 µM (active)
CCCOC(C(=O)OC1CCN(C)CC1)(c1ccccc1)c1ccccc1,Potency,[1],23.7 µM (active)
same,Potency,[2],inactive
same,Potency,[9],inactive
same,Potency,[5],15.8 µM (active)
same,Potency,[7],28.2 µM (active)
same,Potency,[8],14.1 µM (active)
same,Potency,[6],7.76 µM (active)
